aGlu spleen mod: lysosomal alpha-glucosidase (human) modulation; P10253; human spleen homogenate, 4-MU-alpha-glucoside fluorescence; Potency, µM (series often up to 79.9 µM), without a hit: at the top dose activity change, negative = inhibition, usual class: inhibitors; 240,000 tested, 0.006% active;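 further: 0% = enzyme with vehicle and -100% = no enzyme basal signal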
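Human spleen homogenate (1 ug) incubated with compounds and 1 mM 4-methylumbelliferyl-alpha-D-glucopyranoside in pH 5.0 citrate/phosphate buffer, 37 C, 40 min. Stopped at pH 10; 4-MU fluorescence (Ex 365/Em 440 nm); AC50 by Hill fit.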
Lamin A splicing: changes lamin A minigene splicing in HeLa cells; AID 1487; 200,000 tested, 0.01% active; HeLa LMNA splicing GFP/RFP minigene ratio, 48 h; Potency, µM (series often up to 46.1 µM), without a hit: at the highest dose ratio change, negative = inhibition, most hits filed as inhibitors; active means well fitted inhibition curve with a large enough effect in the signal ratio, with a control signal flat, not every such curve was filed as active; inconclusive means small, poorly fitted or top-dose-only effect, or effect the other way, or a change in a side signal; the % refers to the signal ratio
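S3 HeLa cells stably expressing lamin A-EGFP splicing minigene plus DsRed2, 600 cells/well, 48 h compound exposure at 37C. Laser-scanning cytometry; analysed as GFP (500-530 nm)/RFP (575-640 nm) total intensity ratio; 0.5% DMSO vehicle.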
N370S GC: inhibitors or activators of N370S glucocerebrosidase for Gaucher disease. 330,000 tested, 0.092% active. N370S GC spleen homogenate, 4MU-glucoside fluorescence. P04062. Potency, µM (titrated, usually from 59.4 µM), without a hit: top-dose activity change, negative = inhibition, usual class: inhibitors. AID 2101;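 further: 0% = full enzyme activity and -100% = no enzyme basal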
GAA glycogen: inhibitors or activators of human alpha-glucosidase glycogen cleavage. P10253. recombinant GAA, glycogen substrate, Amplex Red glucose oxidase fluorescence. Potency, µM (top dose mostly 76.4 µM), for the others: top-dose activity change, negative = inhibition, hits mostly inhibitors. 300,000 tested, 0.38% active. AID 2100;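 further: 0% = full enzyme reaction and -100% = no-enzyme basal signal; the screen sought inhibitors and activators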
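qHTS, 1536-well; enzyme 4 nM final; cpd up to 77 uM; substrate bovine liver glycogen 30 ug; 50 mM citrate/phosphate pH 5.0, 0.01% Tween-20; 37 C, 40 min; Amplex Red detection 45 min RT; Hill fit → AC50.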
GAA inh: inhibitors of human lysosomal alpha-glucosidase. P10253. purified human GAA, 4-MU-alpha-glucoside fluorescence. Potency, µM (top dose mostly 76.9 µM), without a hit: at the highest dose activity change, negative = inhibition, most hits filed as inhibitors. 200,000 tested, 0.005% active. AID 1466;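 further: plate controls were uninhibited enzyme wells for no effect and no-enzyme background for full effect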
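qHTS format, compound range up to 77 uM. Human lysosomal enzyme at 4 nM, 400 uM 4-MU glucoside substrate, pH 5.0, 20 min room temperature; fluorescence after alkaline stop gives activity normalized to controls.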
Numbers without * were called inactive; u = inconclusive; x = no result given; [ ] = remark or other dose. Shown are actives, neighbours in structure and some others; about 0.42% of the full set was active somewhere. Unless noted, the call rests on the fitted dose curve; in most records, active means well fitted curve in the direction sought with a large enough effect; inconclusive means small, poorly fitted or top-dose-only effect, or another doubt; inactive means no such curve, though single readings can be large; an effect the other way counts as inactive or inconclusive. Unless noted, on the % scale 0 is the no-effect control and ±100 the full control effect; potency means the concentration at half of the fitted maximal effect.

SMILES	aGlu spleen mod	Lamin A splicing	N370S GC	GAA glycogen	GAA inh
COc1cc(CNc2ccc3[nH]c(=O)[nH]c3c2)cc(Cl)c1OCc1ccccc1F	x	u	x	-29.3%[76.3 µM]	x
Cc1[nH]n2c(=O)cc(-c3ccc(Cl)cc3)nc2c1-c1ccccc1	x	x	x	13.6%[76.3 µM]	x
O=[N+]([O-])c1ccccc1/C=N\Nc1nccs1	x	x	-8.5%	x	x
COc1ccc(N2C(=O)C(Cl)=C(Nc3c(C)n(C)n(-c4ccccc4)c3=O)C2=O)cc1	1.8%	0.7%	-1.7%	25.1µM*	5.6%
O=C(NNc1cccc(Cl)n1)c1c(Cl)cccc1Cl	-28.6%	5.0%	6.6%	8.91µM*	8.2%
N=c1c2c(-c3ccccc3)c(-c3ccccc3)n(Cc3ccccc3)c2ncn1CCCn1ccnc1	-1.7%	u	2.24µM*	2.3%	u
Cc1ccc(N(C)C(=O)N2CCN(S(=O)(=O)c3ccc(C)cc3)CC2)cc1	-27.5%	-6.3%	0.8%	-1.0%	u
Cc1cccc(Nc2c(-c3ccc(N4CCOCC4)cc3)nc3ncccn23)c1	-3.5%	5.2%	9.1%	35.5µM*	3.5%
Cc1ccccc1-c1nccc(Nc2ccc(F)cc2)n1	-4.8%	-17.1%	20µM*	x	x
COc1ccccc1CNc1nc(-c2ccc3c(c2)OCO3)nc2ccccc12	3.0%	u	15.8µM*	x	x
COC(=O)NC(CCc1ccccc1)C(C(=O)OC)C(=O)OC (centres undefined)	1.4%	x	8.1%	x	x
O=C(NNc1cccc(Cl)n1)c1c(F)cccc1F	x	x	6.5%	u	-4.5%
CCc1ccc(NC(=O)N(CCN2CCOCC2)Cc2ccc3c(c2)CCCN3CC)cc1	-2.3%	12.9%	-7.6%	11.1µM*	-1.9%
Cc1cccc(C=Nc2ccc3c4c(cccc24)CC3)c1O	3.4%	-13.2%	-10.6%	14.1µM*	7.1%
C[C@@]12CC[C@H]3OC(=O)C=C3C1CC[C@@]13CC(CCC12)[C@](CO)(O[C@H]1O[C@H](CO)[C@@H](O)[C@H](O)[C@H]1O)C3 (some centres undefined)	x	x	17.8µM*	x	x
CCCCCCCC[N+](CCCCCCCC)(CCCCCCCC)CCCCCCCC	2.2%	x	-4.9%	x	x
Cc1cccc(-c2nc(Nc3ccc(N4CCOCC4)cc3)c3ccccc3n2)c1	-3.1%	u	2.82µM*	-5.4%	-11.0%
COC(=O)C[C@H]1c2ccccc2[C@H]2C(=C[C@@H](C)[C@H]3C(=O)N(O)C(=O)[C@H]32)N1C(=O)OC	-3.6%[17.4 µM]	u	-9.6%[12.8 µM]	x	x
O=C[C@@H]1CCCN1C(=O)[C@@H]1CCCN1C(=O)OCc1ccccc1	-6.3%	x	-2.0%	x	x
COc1ccc(C2CC(=O)Nc3c2c(=O)[nH]c2nc4ccccc4n32)cc1OC (centres undefined)	x	x	x	0.7%[76.3 µM]	x
COC(=O)C1=C(C(=O)OC)[C@@H]2Nc3ccccc3[C@@]23C[C@@H](C(=O)OC)N(S(=O)(=O)c2ccc(OC)cc2)C3=N1	-15.5%[17.4 µM]	18.6%[9.22 µM]	-3.2%[12.8 µM]	x	x
Oc1ccc2[nH]ccc2c1	-15.4%	-17.5%	-1.5%	14.1µM*	-2.1%
O=C1NN(c2ccc(Cl)c(Cl)c2)C(=O)/C1=C/c1cccc(OC(=O)c2cccs2)c1	-8.9%	0.9%	7.4%	-20.8%	-2.3%
NC(N)=N/N=C/c1ccc(OCc2ccccc2Cl)cc1	-0.3%	u	22.4µM*	-2.1%	2.3%
COc1ccc(-c2nc3c(c4c2C[C@H](c2ccccc2)OC4)CN(S(=O)(=O)c2ccc(C#N)cc2)CC3)c(C)c1	3.1%[17.4 µM]	u	-18.0%[12.8 µM]	x	x
SMILES	aGlu spleen mod	Lamin A splicing	N370S GC	GAA glycogen	GAA inh
Cc1ccc(Nc2nc3c([nH]2)c(=O)n(C)c(=O)n3C)cc1	-19.0%	-15.0%	9.2%	19.8µM*	8.0%
CN=c1scc(-c2ccco2)n1/N=C/c1ccc(O)c(O)c1	-5.2%	21.6%[46 µM]	-22.8%	5.58µM*	-10.5%
CCCN1CCC(=O)N(CCSc2ccc(Br)cc2)CC1	-6.0%	x	-8.1%	x	x
Clc1ccccc1C1Nc2cccc3cccc(c23)N1	x	x	-12.0%	u	x
O=C1C(Cl)=C(NC2CCc3ccccc32)C(=O)c2ncccc21 (centres undefined)	-4.6%	x	-9.1%	x	x
COc1ccccc1CNc1nc(-c2ccc(N(C)C)cc2)nc2ccccc12	0.6%	u	-16.5%	x	x
CCc1cc(-c2oncc2-c2ccc(OC)cc2)c(O)cc1OC	-0.8%	x	-12.5%	x	x
Cc1ccc(C)c(NC(=O)C2CCCN(S(=O)(=O)c3ccc4[nH]c(=O)ccc4c3)C2)c1 (centres undefined)	x	x	-22.8%	31.6µM*	x
COc1cccc(/C=N/NC(=O)C(C)n2nc(C)c([N+](=O)[O-])c2C)c1O (centres undefined)	-2.1%	u	-20.4%	11.9%	-4.2%
N#C/C(=C/c1ccc(F)cc1)C(N)=S	-5.0%	x	15.9%	35.5µM*	u
CC(=O)c1cc2c(O)c(O)ccc2o1	-6.5%	3.7%	-6.9%	31.4µM*	-0.4%
Cc1cccc(Cn2c(C)c(C)c3cc(C(=O)NCCN4CCOCC4)ccc32)c1	x	x	u	-0.7%[76.3 µM]	x
COc1ccc(N2CCN(C(=O)CSc3ccc(C)cc3)CC2)cc1	-18.5%	-0.7%[46 µM]	4.0%	-6.6%	8.9%
CN(C)c1ccc(/C=C2\C(=O)Nc3ccccc32)cc1	-13.2%	28.2µM*	16.9%	x	x

Source: PubChem BioAssay
